Test results taken from PubChem BioAssay AID1645858 (Buhrlage Lab, Dana-Farber Cancer Institute and Novartis …, 2021).
Hit rate of the full screen: of about 47,000 compounds, about 330 (0.7%) were called active. Cut-off read from the data, not from the text of the source: active = inhibition above about 30%; inactive = the rest. The sample as a whole holds a higher share of actives than the screen did.

Biological target: OTU domain-containing protein 3 (Homo sapiens) (UniProt Q5T2D3)
Experiment: inhibitors of human OTUD3 deubiquitinase (AID 1645858)
Conditions: purified OTUD3, Ub-rhodamine fluorescence, 2 h; at 25 µM; stronger effect = higher value

Sequence of OTU domain-containing protein 3 (Homo sapiens) (Q5T2D3 whole entry, looked up, the tested form may be a part): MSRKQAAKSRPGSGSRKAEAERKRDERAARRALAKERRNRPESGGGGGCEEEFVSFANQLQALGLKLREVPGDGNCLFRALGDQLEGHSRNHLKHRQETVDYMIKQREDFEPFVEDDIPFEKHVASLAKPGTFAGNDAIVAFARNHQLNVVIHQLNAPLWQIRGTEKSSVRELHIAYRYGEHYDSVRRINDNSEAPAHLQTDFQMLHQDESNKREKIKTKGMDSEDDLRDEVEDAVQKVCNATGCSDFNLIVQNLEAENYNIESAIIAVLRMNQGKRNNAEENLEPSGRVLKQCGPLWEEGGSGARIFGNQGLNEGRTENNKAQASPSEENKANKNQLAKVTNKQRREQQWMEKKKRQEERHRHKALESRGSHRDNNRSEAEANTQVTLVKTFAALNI

Compound | inhibition
N[C@@H]1C[C@@H](Oc2cccnc2)[C@H](O)[C@H]1N1CCN(c2ccccc2)CC1 | -8.12% (inactive)
COc1ccc(-c2[nH]c3ccccc3c2SCCNC(=O)c2ccc(S(=O)(=O)N3CCOCC3)cc2)cc1 | 11.6% (inactive)
O=C(CCc1nnc2n(CCc3ccccc3)c(=O)c3ccccc3n12)N1CCOCC1 | 4.98% (inactive)
CC(NC(=O)c1ncoc1-c1ccc(F)cc1)c1ccccn1 (stereo not given) | 3.88% (inactive)
CCCNc1c(NC(=O)C2CC(=O)N(c3ccccc3)C2)c(=O)oc2ccccc12 (stereo not given) | 21.6% (inactive)
Cc1ccc(Sc2c(C)[nH]n(-c3ccccc3)c2=O)cc1 | 7.8% (inactive)
CN1CCN(c2ccc3nnc(CCC(=O)NC4CCN(Cc5ccccc5)CC4)n3n2)CC1 | 5.05% (inactive)
COC(=O)c1ccc(CN(C)C(=O)c2ccc(-c3nnc(-c4ccccc4)o3)cc2)cc1 | -0.482% (inactive)
CC(=O)N1Cc2ccccc2CC2(CCN(Cc3cccnc3)CC2)C1 | 4.03% (inactive)
Cc1nn(-c2cccc(F)c2)c2c1c(C)c(CCC(=O)NCc1ccccn1)c(=O)n2C | 8.09% (inactive)
N#Cc1cccc(S(=O)(=O)c2c[nH]c3ccc(Cl)cc3c2=O)c1 | -5.74% (inactive)
CCOC(=O)N1CCN(c2nc3c(c(=O)[nH]c(=O)n3C)n2CCSc2ncccn2)CC1 | 13.2% (inactive)
CCCNC(=O)c1cc(N2CCCC2)n2nccc2n1 | -68.7% (inactive)
CC(C)N1C(=O)Cc2ccccc2C1C(=O)NCc1ccccc1F (stereo not given) | 2.54% (inactive)
Cc1ccc(CN2C(=O)C(CC(=O)Nc3ccc(F)cc3)n3c2nc2ccccc23)cc1 (stereo not given) | -8.71% (inactive)
COc1cccc(NC(=O)C(Sc2cccc(NC(=O)c3ccccc3F)c2)c2ccccc2)c1 (stereo not given) | 15.7% (inactive)
C=C1CCC2[C@](C)(CCC[C@]2(C)C(=O)OC)[C@H]1CCc1ccoc1C[N+](C)(C)Cc1ccccc1 (stereo not given in full) | 22.7% (inactive)
CC(=O)c1sc(NC(=O)c2ccc(S(=O)(=O)N3CC(C)CC(C)C3)cc2)nc1C (stereo not given) | 4.19% (inactive)
N#Cc1ccc(NC(=O)Nc2cccn(Cc3ccccc3F)c2=O)cc1 | 37.7% (active)
CCn1nccc1C1CCCN1C(=O)C12CC3CC(CC(C3)C1)C2 (stereo not given) | -2.13% (inactive)
CNc1nc(N2CCCCCC2)nc(-n2cnc(SC)n2)n1 | -0.432% (inactive)
O=C1CC(C(=O)N2CCC(c3ccc(Nc4ncccn4)cn3)CC2)c2ccccc2N1 (stereo not given) | -7.6% (inactive)

Compound | inhibition
COc1ccc(NC(=O)c2cn(C)nc2S(=O)(=O)N2CCCCCC2)cc1 | 11% (inactive)
Cc1ccc(C(=O)N2C[C@H]3NC(=O)c4ccccc4C(=O)[C@@]3(C)C2)cc1 | -0.0157% (inactive)
COc1cc(OC)cc(-c2nnc(NC(=O)c3ccc([N+](=O)[O-])o3)o2)c1 | 40.4% (active)
CCc1ccc(S(=O)(=O)N2CCC3(CC2)COCCN(Cc2cccnc2)C3)cc1 | -4.96% (inactive)
CSc1nc2c(c(Nc3ccc(C(C)=O)cc3)n1)CCC2 | -0.0554% (inactive)
COCCN1[C@H]2CCN(Cc3ccccn3)CC[C@@H]2Oc2ccccc2S1(=O)=O | 7.81% (inactive)
Cc1cc2n(n1)CCCN2C(=O)CCC(=O)N1CCN(c2ccc(F)cc2)CC1 | 7.75% (inactive)
O=C(c1cc2ccc(F)cc2[nH]1)N1CCOCC(Cc2ccncn2)C1 (stereo not given) | -7.16% (inactive)
COc1cccc(CN2C[C@@]34CN(C(=O)C5CCC5)C[C@@H](C[C@@H]3S2(=O)=O)O4)c1 | 9.25% (inactive)
Clc1ccc(C2NC3=NCN(Cc4ccco4)CN3c3nc4ccccc4n32)cc1 (stereo not given) | 11.6% (inactive)
Cc1ccc(NS(=O)(=O)c2ccc3c(c2)NC(=O)CC(=O)N3)cc1F | -1.08% (inactive)
NC(=O)c1ccc(NC(=O)Cc2cc(-c3ccc(Cl)cc3)on2)cc1 | -10.7% (inactive)
Clc1ccccc1-c1nc2nc3ccccc3nc2n1CC1CCCO1 (stereo not given) | -16% (inactive)
O=C(Cn1cccc1-c1nnc(C2CC2)o1)NC1CCCCC1 | -15.9% (inactive)
O=C(c1ccc(N2CCCC2)nn1)N1CCN(c2ccccn2)CC1 | 0.782% (inactive)
COc1ccc(N2CC(C(=O)OCC(=O)Nc3ccc(F)cc3)CC2=O)cc1 (stereo not given) | -3.39% (inactive)
NS(=O)(=O)c1cccc(CNC(=O)C2(c3ccccc3)CCC2)c1 | 0.73% (inactive)
O=C1CCCN1Cc1ncn2c1CN(Cc1cccnc1)CCC2 | -1.01% (inactive)
CCOc1ccc(S(=O)(=O)N2CCCC2c2ccco2)cc1 (stereo not given) | -0.738% (inactive)
Cc1cnc2nc3c(cc2c1)CN(S(=O)(=O)c1cc(F)ccc1C)CC3 | -230% (inactive)
Cc1nn(-c2ccccc2)c(C)c1S(=O)(=O)N1CCN(c2ccccn2)CC1 | -4.16% (inactive)
CC(C)c1ncc(CN2CCC3(CC2)CN(S(C)(=O)=O)Cc2ccccc2O3)cn1 | -4.5% (inactive)

Compound | inhibition
O=S(=O)(c1cccc2cccnc12)N1CCN(C2CCCCC2)CC1 | -6.63% (inactive)
Cc1ccc(S(=O)(=O)N2C[C@H]3NC(=O)c4ccccc4C(=O)[C@@]3(C)C2)cc1 | -3.74% (inactive)
CC(=O)N1CCC(N2CCC[C@H]2c2nc(-c3ccc(OC4CCCCC4)nc3)no2)CC1 | -18.8% (inactive)
CCn1c(CN(C)C(=O)Nc2cccc(C)c2)nc2cc(C(=O)N(C)C)ccc21 | 10.5% (inactive)
CN1CCN(c2nc3c(s2)CN(C(=O)c2ccnn2C)CC3)CC1 | -25.7% (inactive)
Oc1cccc2nc3c(O)cccc3nc12 | 60.7% (active)
COc1ccccc1Cn1cnc2c([nH]c3cc(OC)c(OC)cc32)c1=O | 0.0298% (inactive)
CCn1c(CNC(=O)c2ccco2)nnc1SCC(=O)Nc1cccc(F)c1 | 0.153% (inactive)
CN(C)c1cccc(C(=O)OCC(=O)Nc2ccc(Cl)cn2)c1 | 1.07% (inactive)
Cc1nc2n(n1)CCN(C(=O)c1cc(-c3cccs3)[nH]n1)C2 | 0.034% (inactive)
Oc1ccc(O)c2c1C(O)CCC21Oc2cccc3cccc(c23)O1 (stereo not given) | -11.1% (inactive)
NS(=O)(=O)c1ccc(NS(=O)(=O)c2ccc(NC(=O)c3ccccc3)cc2)cc1 | 4.22% (inactive)
CCN1CCN(c2ccc(-c3nc(-c4ccc(C)cc4)no3)cn2)CC1 | -1.12% (inactive)
Cc1cc(C(=O)N2CCCCC2c2[nH]ncc2C)c2c(C)noc2n1 (stereo not given) | 11.6% (inactive)
COc1ccc(/C=C/C(=O)Nc2ccc3c(c2)OCCO3)cc1Br | -13.2% (inactive)
CC(C)NC(=O)c1cccc(-c2noc(-c3ccccc3Br)n2)c1 | 0.0532% (inactive)
CCn1c(CNC(=O)c2ccco2)nnc1SCC(=O)Nc1ccc(C)cc1 | 0.297% (inactive)
COc1ccc(CNC(=O)c2[nH]nc3c2CCc2ccccc2-3)cc1 | -5.63% (inactive)
CC1CN(S(=O)(=O)c2cccc(Cl)c2)Cc2ccccc2N1C (stereo not given) | -2.48% (inactive)
Cc1cc(N2C(=O)c3oc4ccccc4c(=O)c3C2c2ccc(F)cc2)no1 (stereo not given) | -4.24% (inactive)
CC(C)Nc1ncnc2c1c(C(=O)N1CCCC1)c1ccccn12 | -56.8% (inactive)
O=C(Cn1cnc2ccccc21)N1CC(c2nc(-c3ccncc3)no2)C1 | -2.15% (inactive)

Compound | inhibition
COc1ccccc1N(CC(=O)N1c2ccccc2CC1C)S(=O)(=O)c1ccc(F)cc1 (stereo not given) | 14% (inactive)
c1cc(CNCc2ccc3c(c2)OCO3)ccn1 | 0.0568% (inactive)
O=C(Nc1nnc(-c2cccc([N+](=O)[O-])c2)o1)C1CCN(S(=O)(=O)c2ccc3c(c2)CCC3)CC1 | 30.3% (active)
CCOc1ccccc1Oc1nnnn1-c1ccccc1 | 23% (inactive)
O=C(Cc1c[nH]c2ccccc12)NC1(c2nc(-c3ccncc3)no2)CCCCC1 | -15.9% (inactive)
C[C@@H]1CC[C@H]2C(CN3CCCC(C)(C)C3)C(=O)O[C@]23[C@H]1CC[C@@]1(C)O[C@@H]31 (stereo not given in full) | -0.238% (inactive)
CN1C[C@H]2CCN(S(=O)(=O)c3ccc(OC(F)(F)F)cc3)C[C@H]21 | 5.38% (inactive)
CCOC(=O)c1cc(C(=O)Nc2cccc(C(F)(F)F)c2)n2ccc(C)cc12 | -0.911% (inactive)
CCNC1CN(C(=O)Cn2nnc3ccccc32)C2(CCCCC2)C1 (stereo not given) | 2.28% (inactive)
O=C(N[C@@H]1C[C@@H](Oc2cccnc2)[C@H](O)[C@H]1N1CCCCC1)c1ccccn1 | -9.39% (inactive)
CC1(c2ncc(Cc3cccc(F)c3)o2)CCCN(C(=O)CN2CCCC2)C1 (stereo not given) | -4.47% (inactive)
O=C(COC(=O)C1CCN(S(=O)(=O)c2c(Cl)cccc2Cl)CC1)Nc1ccc2c(c1)CCC2 | 0.0518% (inactive)
CCC(C)C1C(=O)/C(=C(\O)C2C3C(C)CC(C)CC3C=CC2C2(C)OC2C)C(=O)N1C (stereo not given) | 18.9% (inactive)
O=C(CNC(=O)C1COc2ccccc2O1)Nc1ccccc1Br (stereo not given) | -5.2% (inactive)
CSc1nccc(-c2ccc(F)cc2)c1C#N | 11% (inactive)
O=C(CSc1nnc(-c2ccncc2)n1Cc1ccccc1)Nc1cccc(Cl)c1 | -10.3% (inactive)
N#Cc1cccc(CN2CC[C@@H]3[C@@H](CO[C@@H]3CNc3ncccn3)C2)c1 | 0.273% (inactive)
O=C(Nc1ccccc1Cl)N1C[C@H]2C[C@H]3[C@](C1)(CN(Cc1cccnc1)S3(=O)=O)O2 | 2.31% (inactive)
CC(=O)N1CCSc2ccc(S(=O)(=O)N(C)C(C)CCc3ccco3)cc21 (stereo not given) | -8.61% (inactive)
